The structures appear in SMILES notation. Inconclusive results are not listed. Where a call stands in place of a potency, no number is given. Activity calls are given as the source filed them. The call rests on the fitted dose curve.

Sequence of Progesterone receptor (Homo sapiens) (P06401 whole entry, looked up): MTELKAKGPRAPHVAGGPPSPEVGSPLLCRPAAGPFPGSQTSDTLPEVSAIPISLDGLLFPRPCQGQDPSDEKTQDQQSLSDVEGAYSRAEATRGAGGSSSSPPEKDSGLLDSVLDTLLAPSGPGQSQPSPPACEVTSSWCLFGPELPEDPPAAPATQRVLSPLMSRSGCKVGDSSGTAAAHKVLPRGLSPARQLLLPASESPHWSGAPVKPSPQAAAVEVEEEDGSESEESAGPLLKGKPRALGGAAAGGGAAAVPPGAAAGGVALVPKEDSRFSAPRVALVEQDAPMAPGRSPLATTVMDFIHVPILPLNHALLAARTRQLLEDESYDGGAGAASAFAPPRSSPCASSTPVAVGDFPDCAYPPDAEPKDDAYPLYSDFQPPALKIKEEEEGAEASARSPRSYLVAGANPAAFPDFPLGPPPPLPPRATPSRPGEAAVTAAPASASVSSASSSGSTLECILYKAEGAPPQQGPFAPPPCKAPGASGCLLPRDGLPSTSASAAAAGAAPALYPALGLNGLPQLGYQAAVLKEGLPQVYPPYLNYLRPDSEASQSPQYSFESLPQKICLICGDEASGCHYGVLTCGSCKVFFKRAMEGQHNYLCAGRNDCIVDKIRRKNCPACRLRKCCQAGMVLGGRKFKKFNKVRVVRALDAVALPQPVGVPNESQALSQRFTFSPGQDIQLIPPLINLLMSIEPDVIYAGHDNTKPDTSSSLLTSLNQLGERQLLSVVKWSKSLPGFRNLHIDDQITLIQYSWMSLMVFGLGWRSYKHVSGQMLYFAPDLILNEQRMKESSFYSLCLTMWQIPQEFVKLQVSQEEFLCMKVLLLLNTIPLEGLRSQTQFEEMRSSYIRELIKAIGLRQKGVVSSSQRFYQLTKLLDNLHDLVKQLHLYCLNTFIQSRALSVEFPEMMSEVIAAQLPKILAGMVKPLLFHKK

The test has as its target Progesterone receptor (Homo sapiens) (UniProt P06401). The test is described as follows: qHTS assay to identify small molecule agonists of the progesterone receptor (PR) signaling pathway (AID 1346784). Further: nearly all actives have a fitted effect of over 30% in size. The following applies: PR-UAS-bla HEK293T, beta-lactamase FRET ratio, 16 h; series mostly up to 92.4 µM. An excerpt: U.S. Tox21 Program National Center for Advancing Translational Sciences [NCATS] NIH Chemical Genomics Center [NCGC] U.S. Environmental Protection Agency [EPA] National Institutes of Environmental Health Sciences [NIEHS] National Toxicology Program [NTP] U.S. Food and Drug Administration [FDA] […] Endocrine disrupting chemicals (EDCs) and their interactions with steroid hormone receptors like PR causes disruption of normal endocrine function. To identify the compounds that activate PR signaling, a PR-UAS-bla GripTite cell line i.e. PR-UAS-bla HEK 293T (Invitrogen, Carlsbad, CA, USA) containing a beta-lactamase reporter gene under the control of an Upstream Activator Sequence (UAS) was used to screen Tox21 10K compound library.
Tox21 Assay Protocol Summary: PR-UAS-bla HEK 293T cells were dispensed at 3,000 cells/5 uL of assay medium containing 2% charcoal stripped FBS per well into black wall/clear-bottom 1536-well plates using a Multidrop Combi (ThermoFisher Scientific, Waltham, MA) dispenser. After the assay plates were incubated at a 37C and 5% CO2 for 6hr, 23 nL of compounds dissolved in DMSO, positive controls or DMSO only was transferred to the assay plate by a Pintool station (Kalypsys, San Diego, CA). The plates were incubated at 37C and 5% CO2 for 16hr. Then 1 uL of LiveBLAzer B/G FRET substrate was added using a BioRAPTR FRD (Flying Reagent Dispenser, Aurora Discovery, San Diego, CA). After the plates were incubated at room temperature for 2 hours, fluorescence intensity was measured by an Envision plate reader (PerkinElmer, Shelton, CT).
As to `O=C(OCC1(COC(=O)c2cccnc2)CCCC(COC(=O)c2cccnc2)(COC(=O)c2cccnc2)C1O)c1cccnc1`, the Potency entry is “inactive”. On the same count and under the same terms, then `CC(=O)CCCCn1c(=O)c2c(ncn2C)n(C)c1=O`, with “inactive”. Still for that read-out and setting: next, `CCCCN`: “inactive”; `CCCC/C=C/C=C\C=O`: “inactive”. For the molecule `CC(C)=O`, the Potency entry was “inactive”. On the same count and under the same terms, then `CC(C)C[C@H](NC(=O)CNC(=O)[C@H](Cc1ccc(O)cc1)NC(=O)[C@H](CO)NC(=O)[C@H](Cc1c[nH]c2ccccc12)NC(=O)[C@H](Cc1cnc[nH]1)NC(=O)[C@@H]1CCC(=O)N1)C(=O)N[C@@H](CCCN=C(N)N)C(=O)N1CCC[C@H]1C(=O)NCC(N)=O` (stereo in doubt), with “inactive”; and `O=S(=O)(O)c1cc(O)c2ccc(Nc3ccccc3)cc2c1`, with “inactive”. Take `Cc1nc2n(c(=O)c1CCN1CCC(c3noc4cc(F)ccc34)CC1)CCC[C@H]2O`: the activation is -1.98% [at 19 µM] (inactive). With `BrCCCCCBr`, the Potency result is “inactive”.

Take `O=C(NCCc1c[nH]c2ccccc12)c1cccnc1`: the Potency entry is “inactive”. Same read-out and setting: next, `CCOC(=O)c1ccc(OC(=O)CCCCCN=C(N)N)cc1`: “inactive”. Regarding `CC1=C(C(=O)O)N2C(=O)[C@@H](NC(=O)[C@H](N)c3ccc(O)cc3)[C@H]2SC1`, the Potency entry was “inactive”.

`O=S(=O)(O)c1ccc2cc(O)c(S(=O)(=O)O)cc2c1`: the Potency result is “inactive”. On to `COCCOCCOCCOCCOCCO`, for which the Potency entry was “inactive”. Take `CC(N)C(=O)OC(C)(C)Cc1ccc(Cl)cc1` (stereo not given): the Potency result is “inactive”.

Consider `O=C(NCCN1CCOCC1)c1ccc(Cl)cc1`, for which the Potency entry is “inactive”. On to `CC(C)CCCCOC(=O)c1ccccc1C(=O)OCCCCC(C)C`, for which the Potency entry is “inactive”.

With `O=C(OCc1ccccc1)C(=O)OCc1ccccc1`, the Potency entry was “inactive”. Same read-out and setting: next, `CNC(=O)[C@H]1O[C@@H](n2cnc3c(NCc4cc(Cl)ccc4OCc4cc(C)no4)ncnc32)[C@H](O)[C@@H]1N`: “inactive”; `C=C(C)C(=O)OCCNC(C)(C)C`: “inactive”; `Cc1ccc(S(=O)(=O)O)c(C)c1`: “inactive”.

For `CCOCCOC(=O)/C=C/c1ccc(OC)cc1`, the Potency entry is “inactive”.

`Cc1ccccc1N=O`: the Potency entry was “inactive”. Same read-out and setting: next, `CC(=O)Nc1ccc(S(=O)(=O)Cl)cc1`: “inactive”. Still for that read-out and setting: then `O=C(O)c1cc(Cl)cc([N+](=O)[O-])c1Cl`, with “inactive”; and `Brc1ccc(-c2ccccc2)cc1`, with “inactive”. With `C[Si](C)=O`, the activation was 1.46% [at 8.39 µM] (inactive). Consider `COc1ccc(C2CNC(=O)C2)cc1OC1CCCC1` (stereo not given), for which the Potency result is “inactive”. Same read-out and setting: next, `Cc1ccsc1/C=C/C1=NCCCN1C`: “inactive”; `C[C@H](N)[C@H](O)c1cccc(O)c1`: “inactive”. With `C=C(C)C(=O)OCCN(CC)CC`, the Potency result is “inactive”. Take `CN(C)C(=O)CNC(=O)Cc1ccccc1`: the Potency entry was “inactive”. Take `Cc1cccc(OCC(O)CNC(C)(C)C)c1C` (stereo not given): the Potency entry is “inactive”. Regarding `ClCCCl`, the Potency result is “inactive”.

On to `Cc1cc(Cl)c(C)cc1Cl`, for which the Potency result was “inactive”. Still for that read-out and setting: then `CN(C)CCOCCO`, with “inactive”.

On to `CC(C)OC(=O)CCCCC(=O)OC(C)C`, for which the Potency result is “inactive”. Same read-out and setting: then `CC(C)C(=O)OCc1cccc(OC(=O)[C@@H]2N3C(=O)[C@@H](NC(=O)Cc4ccccc4)[C@H]3SC2(C)C)c1`, with “inactive”. Consider `OCCN(CCO)c1cccc(Cl)c1`, for which the Potency result is “inactive”. Turning to `COC(=O)[C@@H]1[C@H]2C[C@H]3c4[nH]c5ccccc5c4CCN3C[C@@H]2CC[C@@H]1O`, the Potency result is “inactive”.

These data come from PubChem BioAssay (Tox21).
